# Test results reported in ChEMBL document CHEMBL1201862, “PubChem BioAssay data set” (2004).
# Screen size: about 400,000 compounds; about 2,100 (0.53%) were called active. Inconclusive results (about 14%) are left out. The rule behind the calls is not given here. Many of the other results were omitted from the sample, so actives are more common in it than they were.
# Biological target: Ataxin-2 (Homo sapiens) (UniProt Q99700)
# Assay: qHTS for Inhibitors of ATXN expression.
# Assay type: functional
# Ataxin-2 (Homo sapiens), sequence (Q99700 whole entry): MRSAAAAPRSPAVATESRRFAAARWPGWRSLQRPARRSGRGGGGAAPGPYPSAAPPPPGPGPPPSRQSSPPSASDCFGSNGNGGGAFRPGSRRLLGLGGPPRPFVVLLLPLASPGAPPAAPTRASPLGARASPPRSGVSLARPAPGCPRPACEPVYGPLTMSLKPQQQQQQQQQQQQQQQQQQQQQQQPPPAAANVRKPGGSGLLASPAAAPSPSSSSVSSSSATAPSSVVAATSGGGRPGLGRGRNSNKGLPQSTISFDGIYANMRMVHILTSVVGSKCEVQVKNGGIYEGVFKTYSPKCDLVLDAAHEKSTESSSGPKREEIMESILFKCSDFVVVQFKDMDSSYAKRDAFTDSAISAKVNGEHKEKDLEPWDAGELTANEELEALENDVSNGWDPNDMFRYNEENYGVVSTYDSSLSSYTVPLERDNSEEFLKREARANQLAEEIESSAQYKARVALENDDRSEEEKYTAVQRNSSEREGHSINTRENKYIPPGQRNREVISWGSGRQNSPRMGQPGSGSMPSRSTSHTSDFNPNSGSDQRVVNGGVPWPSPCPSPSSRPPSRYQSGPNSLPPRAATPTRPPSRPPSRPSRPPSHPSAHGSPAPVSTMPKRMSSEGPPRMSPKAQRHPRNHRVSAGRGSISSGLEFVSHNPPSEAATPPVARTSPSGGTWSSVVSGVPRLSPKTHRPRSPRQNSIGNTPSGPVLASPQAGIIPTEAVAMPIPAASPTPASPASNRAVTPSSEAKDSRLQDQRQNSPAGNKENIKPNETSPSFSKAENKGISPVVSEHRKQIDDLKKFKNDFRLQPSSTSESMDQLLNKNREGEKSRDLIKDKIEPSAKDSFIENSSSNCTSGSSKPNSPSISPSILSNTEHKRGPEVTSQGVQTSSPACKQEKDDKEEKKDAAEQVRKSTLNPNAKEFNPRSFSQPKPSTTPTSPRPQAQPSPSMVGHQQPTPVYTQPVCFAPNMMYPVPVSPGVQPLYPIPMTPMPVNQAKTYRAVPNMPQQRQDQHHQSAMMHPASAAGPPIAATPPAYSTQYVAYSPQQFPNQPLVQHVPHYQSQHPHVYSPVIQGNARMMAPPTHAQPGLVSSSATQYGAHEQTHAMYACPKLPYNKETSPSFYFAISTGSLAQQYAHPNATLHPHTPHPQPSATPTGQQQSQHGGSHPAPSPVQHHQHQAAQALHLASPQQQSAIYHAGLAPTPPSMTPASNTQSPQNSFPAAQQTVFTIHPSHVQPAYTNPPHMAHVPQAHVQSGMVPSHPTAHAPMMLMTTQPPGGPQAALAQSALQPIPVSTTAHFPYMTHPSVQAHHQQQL
row,Compound,Potency
1,COc1ccc(CCN(Cc2cc3cc(C)ccc3nc2O)C(C)=O)cc1OC,inactive
2,C=CCNC(=O)CSc1nc2sc3c(c2c(=O)n1CCCOC)CCC3,inactive
3,CCCC/C=C1/CCC(CN(C)C)C1=O (configuration not stated),37.7 µM (active)
4,Cc1ccc(S(=O)(=O)NC(C(=O)Oc2cc3oc(=O)cc(C)c3cc2Cl)C(C)C)cc1 (configuration not stated),inactive
5,CNC(=O)c1sc(N2N=C3/C(=C\c4ccccc4)CCCC3C2c2ccccc2)nc1C (configuration not stated),inactive
6,C/C(=N\NC(=O)CSCc1ccc([N+](=O)[O-])cc1)c1ccccc1,inactive
7,Cc1nc2c(-c3ccc(Cl)cc3)cnn2c2c1CCC2,inactive
8,Cc1ccc(-c2cc(C(F)(F)F)n3ncc(C(=O)N4CCCCC4c4cccnc4)c3n2)cc1 (configuration not stated),inactive
9,CCN(CC)C(=O)c1sc2nc(-c3cccs3)cc(-c3ccc(Cl)cc3)c2c1N,inactive
10,CN(/N=C/c1cc(Cl)cc(Cl)c1O)C(=S)NC(C)(C)C,inactive
11,COc1c(Br)cc(/C=N/n2c(S)nnc2-c2ccccc2)c(O)c1Br,inactive
12,CN1C(=O)c2ccccc2N(C)C1c1ccccc1Cl (configuration not stated),inactive
13,Cc1ccc(/C=C(\NC(=O)c2ccc(C)cc2)c2n[nH]c(S)n2)cc1,25.1 µM (active)
14,O=C(COc1ccccc1F)NCc1ccc(-n2cccc2)cc1,inactive
15,COc1ccc2c(c1)C(=NN)c1cc(OC)ccc1-2,31.6 µM (active)
16,C=CCNC(=O)/C(C#N)=C/c1c(N2CCN(c3ccccc3)CC2)nc2c(C)cccn2c1=O,inactive
17,O=C(Nc1ccc2nc3n(c(=O)c2c1)CCCCC3)c1cc([N+](=O)[O-])ccc1F,39.8 µM (active)
18,Cc1cc(S(=O)(=O)NC(C)C)ccc1OCC(=O)NCc1ccccc1,inactive
19,O=C(Nc1ccc(F)cc1)c1sc2cc(C(F)(F)F)cnc2c1-c1cccs1,inactive
20,Oc1ccc(NCc2ccccc2OCc2ccccc2)cc1,39.8 µM (active)
21,CCOC(=O)c1nnn(-c2ccc([N+](=O)[O-])cc2)c1C,inactive

row,Compound,Potency
1,O=C(CNCCC1=CCCCC1)Nc1ccc(N2CCCCCC2)cc1,25.1 µM (active)
2,O=C(NCc1ccc2c(c1)OCO2)c1cccnc1Cl,inactive
3,CCOc1ccc2nc(C)cc(Nc3cccc([N+](=O)[O-])c3)c2c1,39.8 µM (active)
4,Nc1ccc(Br)c2cccnc12,inactive
5,CCN1/C(=C\c2ccc3ccccc3[n+]2CC)Sc2cc(C)ccc21,44.7 µM (active)
6,CCN(CC)S(=O)(=O)c1ccc2c(c1)N(CC(=O)N1CCN(c3cccc(C)c3)C(C)C1)C(=O)CO2 (configuration not stated),35.5 µM (active)
7,CCCn1nc(NC(=O)c2cccs2)c2cc3cc(C)ccc3nc21,inactive
8,COCCn1c(=N)c(C(=O)NC(C)c2ccccc2)cc2c(=O)n3cc(C)ccc3nc21 (configuration not stated),inactive
9,C/C(=N\NC(=O)c1ccc(C(=O)N/N=C(\C)c2ccco2)o1)c1ccco1,inactive
10,O=c1c2ccccc2n(CC(O)CN2CCOCC2)c2ccccc12 (configuration not stated),inactive
11,N=c1c(C(=O)NC2CCCCC2)cc2c(=O)n3ccccc3nc2n1CC1CCCO1 (configuration not stated),inactive
12,CCN(CC)c1cc(C)c2cc(NC(=O)c3cccc(OC)c3)ccc2n1,39.8 µM (active)
13,Cc1ccc(S(=O)(=O)CCC(=O)OCC(=O)NC(C)c2ccccc2)cc1 (configuration not stated),inactive
14,CC(C)C(OC(=O)CN1C(=O)COc2ccccc21)C(=O)NC1CCCCC1 (configuration not stated),inactive
15,Cc1ccc(NC(=O)CN2C(=O)S/C(=C\c3ccc(-c4cccc(C(=O)O)c4C)o3)C2=O)cc1C,inactive
16,CC(C)CC(N)c1csc(NC(=O)Nc2ccccc2Cc2ccccc2)n1 (configuration not stated),22.4 µM (active)
17,Cc1c(Cc2ccccc2)sc(/N=C/c2ccc3ccccc3c2)c1C(N)=O,inactive
18,CCCCNC(=O)c1cc2nc(-c3ccc(OC)cc3)cc(C(F)(F)F)n2n1,inactive
19,CN(CC(=O)Nc1ccccc1Sc1ccccc1)C1CCCCC1,inactive
20,O=C1OCCN1C(=O)[C@H]1[C@H](c2ccccc2)C(c2ccccc2)=NN1c1ccc(Br)cc1,inactive
21,CC(=O)Nc1ccc2c(=O)n(-c3ccccc3)sc2c1,25.1 µM (active)

row,Compound,Potency
1,O=C1/C(=C/Nn2cnnc2)c2ccccc2C(=O)N1c1ccccc1,inactive
2,COc1ccc(CNC2=NC(=O)CC(C(=O)Nc3ccc([N+](=O)[O-])cc3C)S2)cc1 (configuration not stated),inactive
3,Cc1cc(Cl)cc(C)c1OCC(=O)NC1CCCCCC1,inactive
4,Cc1ccc(OCCCCCCN2CCNCC2)cc1,inactive
5,COc1ccc(C2CC(c3ccccc3)=NN2c2ccccc2)c(C(=O)O)c1OC (configuration not stated),inactive
6,COc1ccc(C(=O)C2CCCN(C(=O)c3csc(SC)n3)C2)cc1F (configuration not stated),inactive
7,CC(=O)Nc1ccc(N2C(=O)c3cccc4c(O)ccc(c34)C2=O)cc1,inactive
8,CCN(CC)c1ccc2c(C)c(Cl)c(=O)oc2c1,inactive
9,COc1ccc([C@H]2C[C@H](O)[C@@H](n3cc(-c4ccc(F)cc4)nn3)CN2CC2CCCCC2)cc1,39.8 µM (active)
10,COc1cc2c(cc1OC)C(SC)=NC1(CCCC1)C2,35.5 µM (active)
11,COc1cccc(OC)c1-c1nn2c(-c3cc(-c4ccccc4)[nH]n3)nnc2s1,31.6 µM (active)
12,CN=c1sc2c(n1C)C(=O)c1ccccc1C2=O,39.8 µM (active)
13,CC(C)(C)C(=O)Cn1ncc(Br)c(Br)c1=O,15.8 µM (active)
14,CC1=CC2=NC(=O)/C(=C/c3coc4ccc(Cl)cc4c3=O)C(=N)N2O1,inactive
15,Cc1ccc(CNC(=O)CN(c2ccc(C(C)C)cc2)S(=O)(=O)c2c(C)n[nH]c2C)cc1,35.5 µM (active)
16,O=S(=O)(Nc1ccc(-c2cn3cccnc3n2)cc1)c1ccccc1,inactive
17,O=C1CN(C(=O)NCC(=O)N2CCCC2)c2ccccc2N1,inactive
18,Cc1cc(/C=N/NC(=O)Cn2c3ccccc3c(=O)c3ccccc32)c(C)n1-c1ccc(Cl)cc1,inactive
19,O=C(COC(=O)c1cnc(Cl)c(Cl)c1)c1ccc(F)cc1,inactive
20,C/C=C(\C)C(=O)OC1CC(C)(C)C[C@H]2C3=CC[C@@H]4[C@@]5(C)CCC(O[C@@H]6O[C@@H](C(=O)O)[C@@H](O)C(O[C@@H]7OC[C@H](O)[C@@H](O)[C@@H]7O[C@@H]7OC(CO)C(O)[C@@H](O)[C@@H]7O)C6O[C@@H]6OC(CO)C(O)C(O)C6O)[C@@](C)(CO)[C@@H]5CC[C@]4(C)[C@]3(C)CC(O)[C@@]12CO (some centres not stated),31.6 µM (active)
